# CRFBP-R2 agonist – agonists of human CRF-binding protein/CRF-R2 receptor complex; hit rate 0.46% among 350,000; AID 588473; activation, % at 13.2 µM; HEK293 CRF-R2/CRF-BP, calcium dye fluorescence (FLIPR); percent of saturating CRF peptide response;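 active = activation of at least 50%, plus an integration ratio under a set limit after plate pattern correction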;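 also: plate controls were neutral control wells without compound for no effect and CRF at EC100 for full effect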
# HNF4A DNA FP – change in binding of human HNF4 alpha to DNA; activity change, % at 10 µM; hit rate 0.3% among 360,000; P41235; AID 1224865; HNF4a-FITC DNA binding, fluorescence polarization, 1 h; in the data active = activity change above about 30%, passing the limit was not always enough
# TPT1 inh – inhibitors of Candida albicans tRNA 2'-phosphotransferase TPT1; recombinant caTPT1, FP RNA substrate dephosphorylation; inhibition, % at 5 µM; hit rate 0.81% among 300,000; AID 1962;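 active = inhibition above the mean of all tested compounds plus 3 SD, set per screening campaign, cut at about 24% in these data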;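 also: plate controls were DMSO alone for no effect and ferristatin control at 100 nM for full effect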
# IDE act – IDE (human) activation, cell-based; P14735; HEK cells, FAbeta-B cleavage, fluorescence polarization; 0% vehicle, 100% cell-free pure enzyme wells; activation, % at 5.96 µM; hit rate 0.073% among 340,000; AID 493087;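 active = activation above the mean of all tested compounds plus 3 SD, set per screening campaign, cut at about 17% in these data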
# IDE inh – inhibitors of human insulin-degrading enzyme in cells; hit rate 0.41% among 320,000; P14735; AID 434962; HEK cells, FAbetaB cleavage, fluorescence polarization; inhibition, % at 5.59 µM;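 active = percent inhibition above the average of all tested compounds plus 3 SD, set per screening campaign, cut at about 16% in these data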;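 also: IDE supplied by intact live HEK cells; FP after avidin binding of uncleaved biotin substrate so inhibition keeps polarization high; 0% = DMSO wells and 100% = 60 µM reference IDE inhibitor Ii1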
# * marks the source's active call; other numbers are inactive results; . = no result shown; ! = not confirmed by another sample. A selection: hits, their analogues and other compounds. The true share with any hit is near 1.4%.
SMILES,CRFBP-R2 agonist,HNF4A DNA FP,TPT1 inh,IDE act,IDE inh
CCn1nc(/C=C/c2ccccc2)nc2c(=O)n(C)c(=O)nc1-2,-3,107*,.,.,.
CCCCC1(CCCC)C(=O)NC(=Nc2cccc(C)c2)NC1=O,89*,-4,-5,-1,3
CCOC(=O)C(O)(c1ccc(NC(=S)NC(=O)c2ccc(Cl)cc2Cl)c(C)c1)C(F)(F)F (stereo not drawn),114*,-1,0,-2,4
COCCCNC(=O)Cn1cc(/C=C2\C(=O)NC(=O)N(c3ccccc3F)C2=O)c2ccccc21,46,57*,20,-3,-4
N#CC(C#N)=NNc1ccc(-n2ccc(C(F)(F)F)n2)cc1,53*,0,4,1,1
CCOC(=O)C(O)(c1ccc(NC(=S)NC(=O)c2ccc(Cl)cc2Cl)cc1)C(F)(F)F (stereo not drawn),148*,-2,0,3,-3
CCCCn1nnnc1C(C1CC1)N1CCC2(CC1)C(=O)NCN2c1ccccc1 (stereo not drawn),.,6,.,.,.
Cc1ccc(/C=C2\C(=O)NC(=S)N(c3ccc(F)cc3)C2=O)s1,4,-3,13,-4,-1
C[C@]12C[C@@H](O)[C@H](O)CC1=CCC1C2CC[C@@]2(C)C1CC[C@@H]2O (stereo partly drawn),15,1,.,4,1
COc1cc(/C=C/[N+](=O)[O-])ccc1O,0,0,-4,-1,-1
Cc1cc(/C=C2\C(=O)NC(=O)N(c3cccc(Br)c3)C2=O)c(C)n1C,97*,0,-1,1,0
O=C1CC(=O)N(Cc2ccccc2)C(=O)N1Cc1ccccc1,6,52*,.,-1,.
CN(c1ccccc1)P(=O)(N1CC1)N1CC1,2,0,.,3,.
Fc1cccc(-c2ccc3c(c2)CNCc2cnnn2-3)c1,.,-2,.,.,.
COc1ccc(-n2c(/C=C/c3ccc4c(c3)OCO4)nc3ccccc3c2=O)cc1,-2,1,-1,0,10
O=P(O)(Oc1ccccc1)c1ccccc1,-1,1,.,2,.
O=c1c2ccccc2nc(/C=C/c2ccc(O)cc2)n1-c1cccc(O)c1,1,9,14,-148,83*
O=C1NC(=S)NC(=O)C1=Cc1ccc2c(c1)CCN2CCCCl,-3,-57,6,.,1
CCC1C2CC3C4N(C)c5ccccc5C45CC(C2C5O)N3C1O (stereo not drawn),.,3,.,.,.
O=c1c([N+](=O)[O-])cn(O)cc1[N+](=O)[O-],0,-2,.,3,.
O=C1NCN(c2ccccc2)C12CCN(C(c1cc3ccccc3o1)c1nnnn1C1CCCCC1)CC2 (stereo not drawn),.,0,.,.,.
O=[N+]([O-])c1ccc(-[n+]2c(-c3ccccc3)cc(-c3ccccc3)cc2-c2ccccc2)cc1,69*,1,-4,1,2
CC1=NCCc2c1[nH]c1cc(O)ccc21,220*,-99,-102,66*,-28
CCOC(=O)[C@]12Cc3cc(C)ccc3[C@H]1N(C1CCCCC1)C(=O)c1cc(OC)ccc12,.,1,.,.,.
COC(=O)C1=C(c2ccc(C(C)=O)cc2)C[C@@H]2CC[C@H]1N2C(=O)NCc1ccc(C(F)(F)F)cc1,68*,3,.,9,2
SMILES,CRFBP-R2 agonist,HNF4A DNA FP,TPT1 inh,IDE act,IDE inh
CCCOP(=O)(OCCC)C(NC(=O)c1cc(OC)c(OC)c(OC)c1)c1ccccc1 (stereo not drawn),0,129*,-2,4,9
CCn1c(O)c(C=Nc2ccc(N3CCOCC3)c(Br)c2)c(=O)n(CC)c1=S,100*,-2,4,2,0
Cn1c(O)c(C(c2ccccn2)c2c(O)n(C)c(=S)n(C)c2=O)c(=O)n(C)c1=S,2,-2,5,3,-3
C[C@]12CCC3C(C(=O)C[C@H]4C[C@@H](O)CC[C@]34C)C1CCC2=O (stereo partly drawn),-1,0,.,1,-3
CNS(=O)(=O)c1ccc(N=Cc2c(O)n(-c3ccc(C)cc3)c(=O)[nH]c2=O)cc1,0,1,22,0,6
COc1ccc(-n2nnnc2C(c2ccccc2OC(F)(F)F)N2CCC3(CC2)C(=O)NCN3c2ccccc2)cc1 (stereo not drawn),.,-3,.,.,.
CCn1nc(-c2cccs2)nc2c(=O)n(C)c(=O)nc1-2,0,100*,.,1,.
O=C(O)c1cc[c]([Hg][Cl])cc1,1,1,-2,-61,96*
CCOC(=O)C1CCCN(c2ccc([N+](=O)[O-])c3nonc23)C1 (stereo not drawn),208*,-101,.,-91,.
CN1C(=O)/C(=C\N2CCc3ccccc32)C(=O)NC1=S,1,1,9,-4,0
CCN1C(=O)C(=C2C=C(C)N(Cc3ccco3)C(C)=C2)C(=O)N(CC)C1=S,0,4,3,3,5
COC(=O)C1=C(c2ccc(OC)c(OC)c2)C[C@@H]2CC[C@H]1N2C(=O)NC(C)C,-2,-1,.,4,3
CC(C)(C)c1cc([N+](=O)[O-])cc(C(C)(C)C)c1O,68*,.,1,.,3
Cc1ccc(S(=O)(=O)N2Cc3cc(-c4ccccc4)ccc3-n3nncc3C2)cc1,.,48*,.,.,.
Cc1cc(C)n(-c2ccc(NN=C(C#N)C#N)cc2)n1,53*,-2,-3,9,6
Cc1ccc(N/N=C/c2c(O)n(-c3ccccc3)c(=O)[nH]c2=O)cc1,-3,0,3,-2,-2
CCN(CC)c1ccc(N=Cc2c(O)n(Cc3ccccc3)c(=O)[nH]c2=O)cc1,190*!,13,23,-1,1
N#CC(=C(O)c1ccc(S(=O)(=O)N(CCCl)CCCl)cc1)c1nc2ccccc2[nH]1,6,-1,.,9,.
O=C(CCCN1CCC2(CC1)C(=O)NCN2c1ccccc1)c1ccc(F)cc1,137*,2,-2,-2,-3
COC1C(C)OC(OC2CC(C)(O)Cc3cc4c(c(O)c32)C(=O)c2c(O)cc3c(c2C4=O)OC2OC3(C)C(O)C(N(C)C)C2O)C(OC)C1(C)OC (stereo not drawn),198*,-109,.,0,.
N#Cc1ncc(N=Cc2ccc(N(CCCl)CCCl)cc2)s1,-2,18,.,2,.
CCCCn1c(=O)c(C(=O)Nc2ccccc2C)c(O)c2ccccc21,6,39*,0,3,2
ClCCN1CCSCC1,2,-3,.,2,.
CCN(CC)S(=O)(=O)c1ccc(NN=C(C#N)C#N)cc1,23,-1,-1,4,3
NC(Cc1cc(O)c(O)cc1O)C(=O)O (stereo not drawn),.,.,31*,.,-5
CCCC1(CCC)C(=O)NC(=Nc2ccccc2)NC1=O,0,-7,-3,3,-4
O=C1NC(=O)N(c2ccccc2F)C(=O)/C1=C/c1ccc(Sc2nc3ccccc3[nH]2)o1,24,14,1,-44,34*
Nc1c2c(nc3ccccc13)CCN(Cc1ccccc1)C2,69*,-39,-59,7,-3
COc1cccc(-n2c(/C=C/c3ccccn3)nc3ccccc3c2=O)c1,1,-4,.,2,.
